The structures appear in SMILES notation. The panel holds about 83,000 compounds, 20% with a hit somewhere; the sample as a whole holds those more often.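 Cell lines were cultured in 96-well plates, exposed to a single compound concentration, and assessed for percent growth 48 hours later.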 Active and inactive are the calls of the source. Rule for the calls: active = growth percent below 10; inactive = the rest.

For the first assay, the system named is BT-549 breast. Description: NCI-60 one-dose screen, 48 h (100 = growth as untreated, 0 = no growth, -100 = all killed). The conditions noted are these: 10 µM unless noted.
As for `O=C(Nc1nc2c(s1)CCc1c-2c(Br)n(Cc2ccccc2)c1Br)c1ccccc1`, the growth is 52.8% (inactive). For the molecule `S=C1NC2(c3ccccc3)CCC(=S)N2c2ccccc21` (centres undefined), the growth is 107% (inactive).

`Nc1ccccc1-c1ccc(-c2ccc(Cl)cc2)c2c1[nH]c1ccccc12`: the growth was 85.4% (inactive). Still for that read-out and setting: with `O=C1Nc2ccccc2/C1=C/c1cccs1` the figure was 88.5% (inactive); with `OCCNc1nc(Nc2ccc(C3=NN(c4cc(Cl)cc(Cl)c4)C(c4ccc(C(F)(F)F)cc4)C3)cc2)nc(N2CCOCC2)n1` (centres undefined), 99.3% (inactive); with `COc1ccc(-c2nsc3c2NC(=O)CC3c2ccc3c(c2)OCCO3)cc1` (centres undefined), 27.8% (inactive). For the molecule `COc1cc(/C=C2\CN(C)C/C(=C\c3cc(CN4CCCCC4)c(O)c(OC)c3)C2=O)cc(CN2CCCCC2)c1O`, the growth was 61.3% (inactive). On the same count and under the same terms, with `CCCCOCc1cc(CN2CCN(C)CC2)c(O)c2ncccc12` the figure was 62% (inactive); with `NCCNc1nc2ccccc2c2c(=O)c3cc(F)cc(Cl)c3sc12`, 84.8% (inactive). `CNC(=O)c1cc(Oc2ccc(CC(=O)Nc3cc(C(C)(C)C)cn3C)cc2)ccn1`: the growth is 63.9% (inactive).

The subject of a further assay is MDA-MB-435 melanoma. Described as above. The conditions noted are these: 10 µM unless noted.
Take `Cc1ccc(C)c(-c2csc(Nc3ccc(C)c(C)c3)n2)c1`: the growth was -58.3% (active). As to `COc1ccc(-c2nnc(COc3ccc(C(=O)/C=C/c4ccco4)cc3)o2)cc1`, the growth is 10.9% (inactive). On the same count and under the same terms, the result for `O=C1/C=C/[C@@H](O)[C@@H]2C[C@@H](O)C[C@H]2/C=C/CCCCO1` reads 23.5% (inactive).

Turning to `COc1ccc(CCN2C(=O)CCSC2=S)cc1`, the growth was 4.04% (active). The same measure, in the same setting: with `COc1ccc(/C=C/C(=O)c2ccc3cc(OC)c(OC)cc3c2)cc1OC` the figure was 7.45% (active); with `CC(C)c1ccc(S(=O)(=O)NC(=O)NC2CCCC2)cc1`, 100% (inactive); with `CCN1CCN(c2cc(C)c3cc(NC(=O)c4ccc(OC)c(OC)c4)ccc3n2)CC1`, -42% (active).

Take `CCOC(=O)c1c2c(c(C)n1Cc1ccc(OC)cc1)-c1oncc1CC2`: the growth is 120% (inactive). As to `COC(=O)/C(=C\c1c(C)[nH]c2ccccc12)S(=O)(=O)c1ccccc1`, the growth is 13.9% (inactive).

For `O=C(NCCCN1CCC(N2CCCCC2)CC1)C1=Cc2cc(Br)ccc2OC1`, the growth was 51.3% (inactive). With `O=C(Nc1ccc(-c2nc3cc4ccccc4cc3[nH]2)cc1)c1cccc(Br)c1`, the growth was 30% (inactive). As for `Nc1nc(-c2cnccn2)nn1-c1nc2ccccc2s1`, the growth is 103% (inactive). As for `CCCCN1CCN(c2ccc3nc(-c4ccc5nc(-c6ccc(C(F)(F)F)cc6)[nH]c5c4)[nH]c3c2)CC1`, the growth was -85.3% (active). Regarding `O=C(Nc1ccc(N2CCNCC2)cn1)c1[nH]ncc1Nc1ncnc2sccc12`, the growth was -86.1% (active).

For `CCOC(=O)CSc1c(-c2ccccc2)c2cc(Cl)ccc2[nH]c1=O`, the growth was 99.8% (inactive). Consider `O=C1Nc2ccccc2/C1=C/c1ccc[nH]1`, for which the growth was 101% (inactive). For `NC(CCc1nc2ccccc2c(=O)[nH]1)C(=O)O` (centres undefined), the growth was 100% (inactive).

In the case of `CCCSC1=NC2C(N(CC)C(=O)N2CC)N1/N=C/C=C/c1ccccc1[N+](=O)[O-]` (centres undefined), the growth is -30.1% (active). Take `COc1cccc(/C(C#N)=C/c2nc3c(N4CCOCC4)nc(Cl)nc3n2C)c1`: the growth was -80.2% (active). For the molecule `CN1CCN(Cc2ccc(NC(=O)c3[nH]ncc3Nc3cc(OC4CCCC4)ncn3)cc2)CC1`, the growth is 41.5% (inactive).

Regarding `COc1cccc(C(=O)NC(c2ccc(C)cc2)c2cc(Cl)c3cccnc3c2O)c1` (centres undefined), the growth is 19.4% (inactive). On to `COc1ccc(-c2nsc3c2NC(=O)CC3c2ccsc2)cc1` (centres undefined), for which the growth is -44% (active). For `COc1cc(C2C(C#N)=C(N)OC3=C2C(=O)c2ccccc2C3=O)cc(OC)c1O` (centres undefined), the growth is -31% (active). Same read-out and setting: with `CCN(CC)c1cc(C)c2cc(NC(=O)c3cccc(OC)c3)ccc2n1` the figure was 74.2% (inactive).

Consider `CCCCNc1nc(NC(C)(C)C)nc(NC(C)(C)C)n1`, for which the growth is 72% (inactive).

Consider `CC(=O)n1cc(-c2c[nH]c3ccccc23)c(-c2ccc(Cl)cc2)n1`, for which the growth is 88.5% (inactive).

Regarding `COc1cccc(C2=NN3C(C2)c2ccccc2OC3c2ccc(/C=C3\SC(=O)NC3=O)cc2)c1` (centres undefined), the growth was 105% (inactive). With `COC(=O)/C(CCC=C(C)C)=C1\[C@@H](OC(C)=O)C[C@@]2(C)[C@H]1C[C@@H](O)[C@H]1[C@@]3(C)CC[C@H](NCCCNCCCCNCCCN)[C@@H](C)[C@@H]3CC[C@@]12C`, the growth was 8.03% (active). Still for that read-out and setting: the result for `CN1C(=O)N(C)C2Nn3c(s/c(=C\c4ccc(Cl)cc4Cl)c3=O)=NC21` (centres undefined) reads 8.74% (active).

The values above are taken from PubChem BioAssay (NCI).
